Results taken from PubChem BioAssay (Tox21).
Records with an inconclusive call do not appear. Where a call stands in place of a potency, no number is given. The source made the active and inactive calls. Calls follow the shape of the full dose curve.

Experiment: cAMP Responsive Elements (CRE) small molecule agonists, cell-based qHTS assay (AID 1963590)
Conditions: CRE-bla HEK293T, beta-lactamase FRET ratio, 3 h; series mostly up to 92.4 µM
Method in brief: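 CRE-bla HEK 293T cells in DMEM with 10% dialyzed FBS, NEAA, pyruvate and 25 mM HEPES were plated 18 h at 37 C/5% CO2, then exposed to compounds in DMSO for 3 h before LiveBLAzer B/G FRET substrate addition.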
Potency is read from the fitted curve at half-maximal effect.

| Structure (SMILES) | Potency | activation |
| --- | --- | --- |
| Nc1cccc2c(N)cccc12 | inactive |  |
| O=C(OC[C@H]1O[C@@H](OC(=O)c2cc(O)c(O)c(OC(=O)c3cc(O)c(O)c(O)c3)c2)[C@H](OC(=O)c2cc(O)c(O)c(OC(=O)c3cc(O)c(O)c(O)c3)c2)[C@@H](OC(=O)c2cc(O)c(O)c(OC(=O)c3cc(O)c(O)c(O)c3)c2)[C@@H]1OC(=O)c1cc(O)c(O)c(OC(=O)c2cc(O)c(O)c(O)c2)c1)c1cc(O)c(O)c(OC(=O)c2cc(O)c(O)c(O)c2)c1 |  | 4.01% [at 19 µM] (inactive) |
| COC(=O)CC(C)CCC=C(C)C (centres undefined) | inactive |  |
| CNCc1ccc(NC(=O)c2c[nH]c3c2C(=O)CCC3)cc1 | inactive |  |
| Cc1cccc(C)c1NC(=O)CN1CCN(CCCC(c2ccc(F)cc2)c2ccc(F)cc2)CC1 | inactive |  |
| COc1ccccc1N1CCN(CC(O)COc2cccc3ccccc23)CC1 (centres undefined) | inactive |  |
| CC(CN)CC(C)(C)CCN (centres undefined) | inactive |  |
| Cc1cc(NC(=O)C(=O)O)cc(C)c1Oc1ccc(O)c2c1CCC2 | inactive |  |
| OCCCS | inactive |  |
| CCCCNCCCC | inactive |  |
| CCC(C)(C)c1ccc(CC(C)CN2C[C@@H](C)O[C@@H](C)C2)cc1 (some centres undefined) | inactive |  |
| CCCCCCCCCCCCCCCCCCCl |  | 0.946% [at 8.39 µM] (inactive) |
| Cc1cc(Nc2ccc(O)cc2)ccc1N | inactive |  |
| c1cc(CN2CCCCC2)cc(OCCCNc2nc3ccccc3s2)c1 | inactive |  |
| c1ccc(Cc2ccccc2)cc1 | inactive |  |
| S=c1[nH]c2ccccc2s1 | 48.6 µM (active) |  |
| Oc1c(I)cc(Cl)c2cccnc12 | inactive |  |
| CCN(CC)CCNc1ccc(CO)c2sc3ccccc3c(=O)c12 | inactive |  |
| CCOc1ccc(N=Nc2ccc(/C=C/c3ccc(N=Nc4ccc(OCC)cc4)cc3S(=O)(=O)O)c(S(=O)(=O)O)c2)cc1 | inactive |  |
